compound: COc1cccc(CN(C)C(=O)CCl)c1; assay: log2 ratio of Biotin-Ahx-Ub-VS probe labelling (compound/DMSO); higher = less target engagement, active = hit call of the paper (q ≤ 0.05, log2 ratio ≤ -1); settings: compound concentration: 50uM; treatment time: 3 h
Method: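 Round 2 competitive ABPP in HEK293T lysate. Compounds were tested at 50 and 200 µM for 3 h, followed by Biotin-Ahx-Ub-VS enrichment and diaPASEF LC-MS/MS. Values are the average log2 ratio (compound/DMSO) from an unpaired t-test (n=3 treated, n=26 DMSO).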

UniProt Q9UPT9, sequence (Q9UPT9 whole entry): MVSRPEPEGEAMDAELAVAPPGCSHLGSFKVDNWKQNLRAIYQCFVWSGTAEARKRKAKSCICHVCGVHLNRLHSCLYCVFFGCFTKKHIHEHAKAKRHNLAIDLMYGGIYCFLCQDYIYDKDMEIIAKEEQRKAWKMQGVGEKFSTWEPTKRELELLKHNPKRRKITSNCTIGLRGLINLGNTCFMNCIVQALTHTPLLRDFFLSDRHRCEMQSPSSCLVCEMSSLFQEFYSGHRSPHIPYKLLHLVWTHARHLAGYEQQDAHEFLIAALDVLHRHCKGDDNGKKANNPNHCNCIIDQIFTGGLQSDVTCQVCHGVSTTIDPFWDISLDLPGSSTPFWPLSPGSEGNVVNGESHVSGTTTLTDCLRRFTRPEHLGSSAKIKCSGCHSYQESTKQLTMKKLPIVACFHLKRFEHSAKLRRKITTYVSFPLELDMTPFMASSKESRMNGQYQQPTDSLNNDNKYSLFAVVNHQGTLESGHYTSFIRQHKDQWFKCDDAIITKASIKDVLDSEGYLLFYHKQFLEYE
UniProt Q70EL2, sequence (Q70EL2 whole entry): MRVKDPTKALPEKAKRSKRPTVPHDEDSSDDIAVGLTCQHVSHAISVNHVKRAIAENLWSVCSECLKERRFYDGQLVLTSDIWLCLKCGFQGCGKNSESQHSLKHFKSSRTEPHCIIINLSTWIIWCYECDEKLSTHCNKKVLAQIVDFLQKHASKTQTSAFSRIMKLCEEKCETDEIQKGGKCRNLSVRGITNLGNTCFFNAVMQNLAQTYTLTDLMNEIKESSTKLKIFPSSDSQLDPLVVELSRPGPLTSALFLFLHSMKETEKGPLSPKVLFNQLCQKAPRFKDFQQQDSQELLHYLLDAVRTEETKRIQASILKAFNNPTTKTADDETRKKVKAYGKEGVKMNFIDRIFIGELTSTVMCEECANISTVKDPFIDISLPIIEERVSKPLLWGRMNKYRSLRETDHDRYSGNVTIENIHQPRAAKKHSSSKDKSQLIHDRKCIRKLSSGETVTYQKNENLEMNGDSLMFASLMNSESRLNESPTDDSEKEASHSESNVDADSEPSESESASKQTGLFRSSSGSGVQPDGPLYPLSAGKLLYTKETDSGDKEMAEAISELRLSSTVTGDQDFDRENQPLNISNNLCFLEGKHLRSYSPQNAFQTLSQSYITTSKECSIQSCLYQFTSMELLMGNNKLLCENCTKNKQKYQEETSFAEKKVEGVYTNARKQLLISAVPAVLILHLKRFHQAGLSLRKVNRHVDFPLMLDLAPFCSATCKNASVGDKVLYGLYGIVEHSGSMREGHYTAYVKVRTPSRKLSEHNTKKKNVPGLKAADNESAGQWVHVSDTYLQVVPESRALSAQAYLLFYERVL
UniProt Q9NUU6, sequence (Q9NUU6 whole entry): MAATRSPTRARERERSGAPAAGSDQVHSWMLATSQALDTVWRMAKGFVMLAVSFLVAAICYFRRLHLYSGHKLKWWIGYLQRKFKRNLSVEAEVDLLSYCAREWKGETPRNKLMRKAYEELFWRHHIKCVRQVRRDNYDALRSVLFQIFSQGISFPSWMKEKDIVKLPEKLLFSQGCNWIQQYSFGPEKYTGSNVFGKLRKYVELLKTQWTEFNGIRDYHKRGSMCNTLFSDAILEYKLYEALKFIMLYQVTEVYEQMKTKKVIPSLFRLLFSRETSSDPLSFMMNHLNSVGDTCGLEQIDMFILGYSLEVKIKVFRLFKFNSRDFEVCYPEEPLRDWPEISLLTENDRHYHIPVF
UniProt P51665, sequence (P51665 whole entry): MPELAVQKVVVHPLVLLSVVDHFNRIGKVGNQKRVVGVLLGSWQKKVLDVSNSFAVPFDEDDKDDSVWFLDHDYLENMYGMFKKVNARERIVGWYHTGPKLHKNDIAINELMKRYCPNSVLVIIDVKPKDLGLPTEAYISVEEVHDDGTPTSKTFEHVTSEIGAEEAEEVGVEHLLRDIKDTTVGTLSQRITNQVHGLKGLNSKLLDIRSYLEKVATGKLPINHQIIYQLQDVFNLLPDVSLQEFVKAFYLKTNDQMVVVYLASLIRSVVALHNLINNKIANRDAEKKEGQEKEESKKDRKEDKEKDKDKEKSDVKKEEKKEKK
UniProt P45974, sequence (P45974 whole entry): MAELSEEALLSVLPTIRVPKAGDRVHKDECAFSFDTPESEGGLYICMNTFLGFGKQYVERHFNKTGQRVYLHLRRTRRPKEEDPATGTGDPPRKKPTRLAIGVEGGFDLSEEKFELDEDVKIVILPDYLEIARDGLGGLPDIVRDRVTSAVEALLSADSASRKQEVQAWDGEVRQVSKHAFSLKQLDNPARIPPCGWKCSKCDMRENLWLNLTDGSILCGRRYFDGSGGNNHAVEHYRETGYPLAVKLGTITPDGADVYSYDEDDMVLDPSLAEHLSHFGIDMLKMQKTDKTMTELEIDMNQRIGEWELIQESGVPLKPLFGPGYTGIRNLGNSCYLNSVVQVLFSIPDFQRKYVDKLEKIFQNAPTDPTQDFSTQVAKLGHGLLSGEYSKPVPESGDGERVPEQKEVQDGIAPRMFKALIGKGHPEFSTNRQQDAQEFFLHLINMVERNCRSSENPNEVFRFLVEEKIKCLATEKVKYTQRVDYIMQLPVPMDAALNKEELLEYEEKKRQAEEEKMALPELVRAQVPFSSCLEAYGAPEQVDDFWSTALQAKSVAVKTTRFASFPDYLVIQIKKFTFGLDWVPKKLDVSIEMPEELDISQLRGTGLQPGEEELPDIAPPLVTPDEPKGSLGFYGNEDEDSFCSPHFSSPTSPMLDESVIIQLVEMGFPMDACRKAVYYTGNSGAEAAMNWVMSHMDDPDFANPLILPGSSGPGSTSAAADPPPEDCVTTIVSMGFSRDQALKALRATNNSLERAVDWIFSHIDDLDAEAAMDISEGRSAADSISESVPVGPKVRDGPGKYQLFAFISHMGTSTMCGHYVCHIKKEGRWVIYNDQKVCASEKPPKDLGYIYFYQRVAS
UniProt Q8N6M0, sequence (Q8N6M0 whole entry): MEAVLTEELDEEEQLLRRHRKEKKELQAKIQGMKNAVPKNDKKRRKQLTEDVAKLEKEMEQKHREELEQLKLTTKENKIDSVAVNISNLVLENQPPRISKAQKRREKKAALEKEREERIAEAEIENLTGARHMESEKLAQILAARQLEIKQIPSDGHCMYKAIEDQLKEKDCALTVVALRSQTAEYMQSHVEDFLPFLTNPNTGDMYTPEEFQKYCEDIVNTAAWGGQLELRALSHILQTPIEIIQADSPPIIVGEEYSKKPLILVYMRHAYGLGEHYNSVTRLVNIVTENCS
UniProt Q5VVQ6, sequence (Q5VVQ6 whole entry): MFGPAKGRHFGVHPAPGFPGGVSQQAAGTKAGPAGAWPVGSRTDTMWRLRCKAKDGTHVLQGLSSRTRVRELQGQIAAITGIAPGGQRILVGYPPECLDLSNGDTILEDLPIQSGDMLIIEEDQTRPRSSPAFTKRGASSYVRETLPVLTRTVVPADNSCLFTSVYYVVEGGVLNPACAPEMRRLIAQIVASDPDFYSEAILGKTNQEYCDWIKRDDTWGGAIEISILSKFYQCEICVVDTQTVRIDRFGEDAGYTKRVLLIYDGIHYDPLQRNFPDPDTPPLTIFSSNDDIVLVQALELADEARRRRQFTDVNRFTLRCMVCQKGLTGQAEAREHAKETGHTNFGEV
UniProt Q6GQQ9, sequence (Q6GQQ9 whole entry): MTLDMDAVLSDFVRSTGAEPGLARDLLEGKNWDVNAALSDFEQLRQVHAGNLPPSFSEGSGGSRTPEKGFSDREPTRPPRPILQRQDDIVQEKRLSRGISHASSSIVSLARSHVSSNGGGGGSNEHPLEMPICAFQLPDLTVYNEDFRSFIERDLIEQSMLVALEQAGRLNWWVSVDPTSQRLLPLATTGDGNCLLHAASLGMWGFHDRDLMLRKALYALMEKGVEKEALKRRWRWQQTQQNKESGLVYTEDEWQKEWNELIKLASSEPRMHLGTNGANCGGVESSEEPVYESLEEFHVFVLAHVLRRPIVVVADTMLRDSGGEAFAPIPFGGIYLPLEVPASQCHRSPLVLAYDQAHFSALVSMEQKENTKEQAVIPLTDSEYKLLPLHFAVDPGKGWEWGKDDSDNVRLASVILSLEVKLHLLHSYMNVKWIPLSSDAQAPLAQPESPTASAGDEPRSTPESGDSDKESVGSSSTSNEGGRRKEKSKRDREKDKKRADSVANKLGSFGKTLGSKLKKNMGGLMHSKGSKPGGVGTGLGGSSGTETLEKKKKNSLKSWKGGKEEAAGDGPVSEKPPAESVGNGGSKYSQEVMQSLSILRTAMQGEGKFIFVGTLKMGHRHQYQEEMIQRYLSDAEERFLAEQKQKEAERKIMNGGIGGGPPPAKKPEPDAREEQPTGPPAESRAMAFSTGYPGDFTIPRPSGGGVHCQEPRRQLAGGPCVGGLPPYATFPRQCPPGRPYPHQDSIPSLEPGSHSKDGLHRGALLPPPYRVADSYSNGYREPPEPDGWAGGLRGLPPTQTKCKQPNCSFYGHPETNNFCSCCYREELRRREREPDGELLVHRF
UniProt O00303, sequence (O00303 whole entry): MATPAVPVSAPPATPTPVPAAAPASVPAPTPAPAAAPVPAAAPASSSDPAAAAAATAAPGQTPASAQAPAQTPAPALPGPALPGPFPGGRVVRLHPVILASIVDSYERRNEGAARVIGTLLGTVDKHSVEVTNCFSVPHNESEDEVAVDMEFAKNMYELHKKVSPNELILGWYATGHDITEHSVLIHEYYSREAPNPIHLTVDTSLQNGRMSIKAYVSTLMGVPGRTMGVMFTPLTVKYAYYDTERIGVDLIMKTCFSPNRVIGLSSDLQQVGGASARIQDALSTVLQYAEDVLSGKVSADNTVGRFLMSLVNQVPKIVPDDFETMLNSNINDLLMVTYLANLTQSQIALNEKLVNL
UniProt P15374, sequence (P15374 whole entry): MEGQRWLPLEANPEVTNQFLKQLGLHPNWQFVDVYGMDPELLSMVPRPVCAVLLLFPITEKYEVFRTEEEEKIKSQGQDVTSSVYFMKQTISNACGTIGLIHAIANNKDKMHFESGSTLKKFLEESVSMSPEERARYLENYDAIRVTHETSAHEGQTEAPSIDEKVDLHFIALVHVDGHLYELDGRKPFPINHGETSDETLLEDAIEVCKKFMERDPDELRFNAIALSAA

| Target | log2 ratio of Biotin-Ahx-Ub-VS probe labelling |
| --- | --- |
| USP14 (UniProt P54578) | -0.0931 (inactive) |
| PSMD7 (UniProt P51665) | 0.132 (inactive) |
| UniProt Q70EL2 | -0.17 (inactive) |
| USP34 (UniProt Q70CQ2) | -0.106 (inactive) |
| BAP1 (UniProt Q92560) | -1.22 (active) |
| EIF3H (UniProt O15372) | -0.183 (inactive) |
| USP39 (UniProt Q53GS9) | -0.0648 (inactive) |
| UCHL3 (UniProt P15374) | -0.285 (inactive) |
| USP24 (UniProt Q9UPU5) | 0.0304 (inactive) |
| OTUD6B (UniProt Q8N6M0) | -0.149 (inactive) |
| USP5 (UniProt P45974) | 0.274 (inactive) |
| YOD1 (UniProt Q5VVQ6) | 0.0405 (inactive) |
| OTUD7B (UniProt Q6GQQ9) | -0.372 (inactive) |
| FAM105A (UniProt Q9NUU6) | -0.133 (inactive) |
| EIF3F (UniProt O00303) | -0.14 (inactive) |
| USP22 (UniProt Q9UPT9) | 0.0954 (inactive) |
| PRPF8 (UniProt Q6P2Q9) | 0.0579 (inactive) |
| USP36 (UniProt Q9P275) | -0.0259 (inactive) |
| USP48 (UniProt Q86UV5) | -0.144 (inactive) |
| USP42 (UniProt Q9H9J4) | 0.0563 (inactive) |

same assay, conditions: compound concentration: 200uM; treatment time: 3 h

| Target | log2 ratio of Biotin-Ahx-Ub-VS probe labelling |
| --- | --- |
| USP14 (UniProt P54578) | -0.202 (inactive) |
| PSMD7 (UniProt P51665) | -0.458 (inactive) |
| UniProt Q70EL2 | -1.02 (active) |
| USP34 (UniProt Q70CQ2) | -0.024 (inactive) |
| BAP1 (UniProt Q92560) | -3.29 (active) |
| EIF3H (UniProt O15372) | 0.043 (inactive) |
| USP39 (UniProt Q53GS9) | -0.162 (inactive) |
| UCHL3 (UniProt P15374) | -0.275 (inactive) |
| USP24 (UniProt Q9UPU5) | -0.88 (inactive) |
| OTUD6B (UniProt Q8N6M0) | -0.283 (inactive) |
| USP5 (UniProt P45974) | 0.357 (inactive) |
| YOD1 (UniProt Q5VVQ6) | -0.24 (inactive) |
| OTUD7B (UniProt Q6GQQ9) | -0.803 (inactive) |
| FAM105A (UniProt Q9NUU6) | 0.096 (inactive) |
| EIF3F (UniProt O00303) | -0.0452 (inactive) |
| USP22 (UniProt Q9UPT9) | -0.231 (inactive) |
| PRPF8 (UniProt Q6P2Q9) | 0.0324 (inactive) |
| USP36 (UniProt Q9P275) | 0.018 (inactive) |
| USP48 (UniProt Q86UV5) | -0.273 (inactive) |
| USP42 (UniProt Q9H9J4) | 0.184 (inactive) |
